Assay results taken from PubChem BioAssay (NCATS).
Inconclusive results are not listed. Where a call stands in place of a potency, no number is given. Active and inactive are the calls of the source. Calls follow the shape of the dose curve; as a rule, active = well fitted curve in the direction sought with a large enough effect; inconclusive = small, poorly fitted or top-dose-only effect, or another doubt; inactive = no such curve, though single readings can be large; an effect the other way counts as inactive or inconclusive.

Target: Phosphoglycerate kinase, glycosomal (Trypanosoma brucei brucei) (UniProt P07378)
Assay: qHTS Validation Assay to Find Inhibitors of Phosphoglycerate Kinase (AID 504547)
Conditions: enzymatic PGK inhibition, coupled luminescence read-out; series mostly up to 57.5 µM
Outline: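 Inhibition of the enzyme is judged by a Kinase-Glo Plus luminescent signal following a one-hour incubation at room temperature. Because 1,3-BPG is unstable, it is made in situ by GAPDH at 100nM final; no-PGK wells define the baseline.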

Chain of Phosphoglycerate kinase, glycosomal (Trypanosoma brucei brucei) (P07378 whole entry, looked up): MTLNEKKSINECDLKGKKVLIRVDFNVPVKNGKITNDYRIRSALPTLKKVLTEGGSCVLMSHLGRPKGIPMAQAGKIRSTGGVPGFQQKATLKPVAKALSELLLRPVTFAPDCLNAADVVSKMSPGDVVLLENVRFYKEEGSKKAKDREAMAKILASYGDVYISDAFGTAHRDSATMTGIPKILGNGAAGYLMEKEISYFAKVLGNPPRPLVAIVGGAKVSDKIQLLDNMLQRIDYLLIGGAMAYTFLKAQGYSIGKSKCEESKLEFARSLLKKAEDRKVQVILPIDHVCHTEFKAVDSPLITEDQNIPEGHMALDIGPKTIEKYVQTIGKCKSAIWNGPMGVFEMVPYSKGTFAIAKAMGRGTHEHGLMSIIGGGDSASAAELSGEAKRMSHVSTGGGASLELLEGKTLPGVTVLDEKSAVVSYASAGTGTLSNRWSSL

| Compound | outcome |
| --- | --- |
| COc1ccc2c(c[n+](C)c3c4cc5c(cc4ccc23)OCO5)c1OC | inactive |
| S=C(NC1CCCCC1)N1CCC(c2cnc[nH]2)CC1 | inactive |
| C=CCN1CC[C@]23CCCCC2[C@H]1Cc1ccc(O)cc13 (stereo partly specified) | inactive |
| Cc1nccc2c1[nH]c1ccccc12 | inactive |
| Cc1c(C(=O)c2cccc3ccccc23)c2cccc3c2n1[C@H](CN1CCOCC1)CO3 | inactive |
| CNCCc1c[nH]c2ccc(O)cc12 | inactive |
| CC(=O)NCCc1c[nH]c2ccccc12 | inactive |
| CCCCc1ccc(C(=O)O)nc1 | inactive |
| CC1=NN=C(c2ccc(N)cc2)c2cc3c(cc2C1)OCO3 | inactive |
| NC(=NCCC[C@H](N)C(=O)O)N[N+](=O)[O-] | inactive |
| CC[C@@]1(O)C(=O)OCc2c1cc1n(c2=O)Cc2cc3ccccc3nc2-1 | inactive |
| NCc1cc(=O)[nH]o1 | inactive |
| NCCc1c[nH]c2ccc(O)cc12 | inactive |
| c1ccc(CCCN2CCN(CCOC(c3ccccc3)c3ccccc3)CC2)cc1 | inactive |
| C[C@@H](N)Cc1cnc[nH]1 | inactive |
| COC(=O)[C@@H](N)CCCN=C(N)N[N+](=O)[O-] | inactive |
| CN[C@@H]1C[C@@H](c2ccc(Cl)c(Cl)c2)c2ccccc21 | inactive |
| Oc1ccc2c3c1O[C@H]1c4[nH]c5c(c4C[C@@]4(O)[C@@H](C2)N(CC2CC2)CC[C@]314)C[C@@]1(O)[C@H]2Cc3ccc(O)c4c3[C@@]1(CCN2CC1CC1)[C@H]5O4 | inactive |
| C#CCOC(=O)C1=CCCN(C)C1 | inactive |
| CCCN(CCC)[C@@H]1CCc2ccc(O)cc2C1 | inactive |

Target: phosphoglycerate mutase (Leishmania major) (UniProt Q4Q090)
Assay: qHTS Validation Assay to Find Inhibitors of Phosphoglycerate Mutase (AID 504548)
Conditions: biochemical enzyme activity; series mostly up to 57.5 µM
Outline: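 Lm PGAM 1.25nM final; 100 mM TEA pH 7.6, 5 mM MgCl2, 0.01% Tween-20; 45 min RT; Kinase-GloPlus, 10 min; end-point luminescence. Enzyme-free wells as negative controls.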

Chain of phosphoglycerate mutase (Leishmania major) (Q4Q090 1-553): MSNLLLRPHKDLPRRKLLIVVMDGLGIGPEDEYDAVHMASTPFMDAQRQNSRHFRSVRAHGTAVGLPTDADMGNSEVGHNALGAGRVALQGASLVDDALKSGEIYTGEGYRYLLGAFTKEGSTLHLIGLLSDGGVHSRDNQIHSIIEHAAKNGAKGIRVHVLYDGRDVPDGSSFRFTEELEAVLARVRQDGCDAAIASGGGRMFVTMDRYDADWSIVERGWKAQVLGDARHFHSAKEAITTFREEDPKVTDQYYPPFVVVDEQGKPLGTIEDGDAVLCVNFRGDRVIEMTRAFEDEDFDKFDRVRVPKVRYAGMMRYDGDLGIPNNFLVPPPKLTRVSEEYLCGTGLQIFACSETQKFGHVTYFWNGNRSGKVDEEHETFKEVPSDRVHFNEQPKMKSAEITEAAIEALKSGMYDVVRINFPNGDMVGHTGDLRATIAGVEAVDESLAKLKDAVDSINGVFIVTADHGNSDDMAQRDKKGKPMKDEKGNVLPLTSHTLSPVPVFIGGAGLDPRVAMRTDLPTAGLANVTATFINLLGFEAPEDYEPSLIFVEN

| Compound | outcome |
| --- | --- |
| S=C(NC1CCCCC1)N1CCC(c2cnc[nH]2)CC1 | inactive |
| C=CCN1CC[C@]23CCCCC2[C@H]1Cc1ccc(O)cc13 (stereo partly specified) | inactive |
| Cc1nccc2c1[nH]c1ccccc12 | inactive |
| Cc1c(C(=O)c2cccc3ccccc23)c2cccc3c2n1[C@H](CN1CCOCC1)CO3 | inactive |
| CNCCc1c[nH]c2ccc(O)cc12 | inactive |
| CC(=O)NCCc1c[nH]c2ccccc12 | inactive |
| CCCCc1ccc(C(=O)O)nc1 | inactive |
| CC1=NN=C(c2ccc(N)cc2)c2cc3c(cc2C1)OCO3 | inactive |
| NC(=NCCC[C@H](N)C(=O)O)N[N+](=O)[O-] | inactive |
| CC[C@@]1(O)C(=O)OCc2c1cc1n(c2=O)Cc2cc3ccccc3nc2-1 | inactive |
| NCc1cc(=O)[nH]o1 | inactive |
| NCCc1c[nH]c2ccc(O)cc12 | inactive |
| c1ccc(CCCN2CCN(CCOC(c3ccccc3)c3ccccc3)CC2)cc1 | inactive |
| C[C@@H](N)Cc1cnc[nH]1 | inactive |
| COC(=O)[C@@H](N)CCCN=C(N)N[N+](=O)[O-] | inactive |
| CN[C@@H]1C[C@@H](c2ccc(Cl)c(Cl)c2)c2ccccc21 | inactive |
| Oc1ccc2c3c1O[C@H]1c4[nH]c5c(c4C[C@@]4(O)[C@@H](C2)N(CC2CC2)CC[C@]314)C[C@@]1(O)[C@H]2Cc3ccc(O)c4c3[C@@]1(CCN2CC1CC1)[C@H]5O4 | inactive |
| C#CCOC(=O)C1=CCCN(C)C1 | inactive |
| CCCN(CCC)[C@@H]1CCc2ccc(O)cc2C1 | inactive |

System: not listed separately
Assay: Inducers of the Endoplasmic Reticulum Stress Response (ERSR) in human glioma: Validation (AID 504836)
Conditions: human glioma cells, ER stress response reporter; series mostly up to 38.3 µM
Outline: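 ERSR induction read as luciferase luminescence (Bright-Glo, 10 min at room temperature) in stably transfected human U87-MG glioma cells exposed to compounds for 16 h, using GRP78 as sensor.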

| Compound | Potency |
| --- | --- |
| CCOC(=O)C(C)Oc1cccc2c(=O)n(CC(=O)Nc3ccc4c(c3)OCCO4)ccc12 (stereo unspecified) | inactive |
| COc1ccc2c(c[n+](C)c3c4cc5c(cc4ccc23)OCO5)c1OC | inactive |
| S=C(NC1CCCCC1)N1CCC(c2cnc[nH]2)CC1 | inactive |
| C=CCN1CC[C@]23CCCCC2[C@H]1Cc1ccc(O)cc13 (stereo partly specified) | inactive |
| Cc1cccc(C#Cc2ccccc2)n1 | inactive |
| Cc1nccc2c1[nH]c1ccccc12 | inactive |
| NC(CO)C(=O)NNCc1ccc(O)c(O)c1O (stereo unspecified) | inactive |
| CCc1c(C)[nH]c2c1C(=O)C(CN1CCOCC1)CC2 (stereo unspecified) | inactive |
| CNCCc1c[nH]c2ccc(O)cc12 | inactive |
| CC(=O)NCCc1c[nH]c2ccccc12 | inactive |
| CCCCc1ccc(C(=O)O)nc1 | inactive |
| CC1=NN=C(c2ccc(N)cc2)c2cc3c(cc2C1)OCO3 | inactive |
| CC(C)C[C@H](NC(=O)[C@@H](O)[C@H](N)Cc1ccccc1)C(=O)O | inactive |
| NC(=NCCC[C@H](N)C(=O)O)N[N+](=O)[O-] | inactive |
| CC[C@@]1(O)C(=O)OCc2c1cc1n(c2=O)Cc2cc3ccccc3nc2-1 | inactive |
| C[C@]12C[C@H](O)[C@H]3[C@@H](CCC4=CC(=O)CC[C@@]43C)[C@@H]1CC[C@@H]2C(=O)CO | inactive |

| Compound | Potency |
| --- | --- |
| NCc1cc(=O)[nH]o1 | inactive |
| CC(C[N+](C)(C)C)OC(N)=O (stereo unspecified) | inactive |
| NCCc1c[nH]c2ccc(O)cc12 | inactive |
| CC(C)c1ccc2c(c1)c(SC(C)(C)C)c(CC(C)(C)C(=O)O)n2Cc1ccc(Cl)cc1 | inactive |
| CS(=O)(=O)Nc1ccc([N+](=O)[O-])cc1Oc1ccccc1 | inactive |
| c1ccc(CCCN2CCN(CCOC(c3ccccc3)c3ccccc3)CC2)cc1 | inactive |
| C[C@@H](N)Cc1cnc[nH]1 | inactive |
| CC1=C(/C=C/C(C)=C/C=C/C(C)=C/C(=O)O)C(C)(C)CCC1 | inactive |
| COC(=O)[C@@H](N)CCCN=C(N)N[N+](=O)[O-] | inactive |
| CN[C@@H]1C[C@@H](c2ccc(Cl)c(Cl)c2)c2ccccc21 | inactive |
| Oc1ccc2c3c1O[C@H]1c4[nH]c5c(c4C[C@@]4(O)[C@@H](C2)N(CC2CC2)CC[C@]314)C[C@@]1(O)[C@H]2Cc3ccc(O)c4c3[C@@]1(CCN2CC1CC1)[C@H]5O4 | inactive |
| CC(=O)Oc1ccccc1C(=O)O | inactive |
| CC(C)(Sc1ccc(CCN(CCCCC2CCCCC2)C(=O)NC2CCCCC2)cc1)C(=O)O | inactive |
| COc1cc2nc(N3CCCN(C)CC3)nc(NC3CCN(Cc4ccccc4)CC3)c2cc1OC | inactive |
| C#CCOC(=O)C1=CCCN(C)C1 | inactive |
| CCCN(CCC)[C@@H]1CCc2ccc(O)cc2C1 | inactive |
